High-throughput results as filed in PubChem BioAssay.
ALOX12 inh = blocks human arachidonate 12S-lipoxygenase. 580,000 compounds, 1.1% hits. P18054. Potency, µM (titrated, usually from 108 µM), for inactives: at the highest dose activity change, negative = inhibition, actives largely listed as inhibitors. purified 12hLO, xylenol orange hydroperoxide absorbance. AID 1671190; further: potency means the concentration at half of the fitted maximal effect
Target sequence (P18054 whole entry, looked up): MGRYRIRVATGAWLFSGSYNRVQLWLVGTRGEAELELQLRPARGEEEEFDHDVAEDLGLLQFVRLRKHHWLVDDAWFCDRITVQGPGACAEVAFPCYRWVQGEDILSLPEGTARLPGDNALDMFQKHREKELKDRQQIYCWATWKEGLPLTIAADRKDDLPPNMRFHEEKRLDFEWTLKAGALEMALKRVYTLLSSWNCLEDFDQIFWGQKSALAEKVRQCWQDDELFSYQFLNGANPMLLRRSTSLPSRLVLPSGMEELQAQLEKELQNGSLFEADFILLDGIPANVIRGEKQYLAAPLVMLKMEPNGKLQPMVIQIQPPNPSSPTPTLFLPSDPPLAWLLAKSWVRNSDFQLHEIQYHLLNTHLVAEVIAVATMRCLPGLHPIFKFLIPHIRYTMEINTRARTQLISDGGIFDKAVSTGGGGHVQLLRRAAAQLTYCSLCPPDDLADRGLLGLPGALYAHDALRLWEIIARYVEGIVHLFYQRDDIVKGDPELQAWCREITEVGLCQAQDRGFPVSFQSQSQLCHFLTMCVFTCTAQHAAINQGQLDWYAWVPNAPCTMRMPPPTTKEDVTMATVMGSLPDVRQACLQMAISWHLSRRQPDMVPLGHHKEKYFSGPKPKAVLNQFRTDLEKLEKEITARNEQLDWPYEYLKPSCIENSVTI
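Purified human 12hLO at 150 nM in 25 mM Hepes, 0.01% Triton X-100, pH 7.0, preincubated 15 min at room temperature with compound. Reaction started with 40 uM arachidonic acid, 30 min at room temperature. Hydroperoxide measured by Fe-xylenol orange, 573/405 nm absorbance ratio.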
HT1080-NT tox = kills 2HG-producing HT-1080-NT fibrosarcoma cells; 360,000 compounds, 1.6% hits; HT-1080-NT fibrosarcoma viability, CellTiter-Glo ATP luminescence, 48 h; Potency, µM (top dose mostly 46.1 µM), without a hit: top-dose activity, negative = less viability, hits mostly cytotoxic;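 further: NT is the 2HG producing partner of a matched IDH1 knockdown line; potency means the concentration at half of the fitted maximal effect; 0% = DMSO-treated cells and -100% = media-only wells without cells; nearly all actives have a fitted effect of over 55% in size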
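HT-1080-NT fibrosarcoma cells (2HG-overproducing), 750 cells/well in RPMI with 5% FBS, dosed after 2 h and incubated 48 h at 37C. CellTiter-Glo luminescence normalized to DMSO and no-cell wells; concentration-response curves fitted and classed.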
HT1080 IDH1KD tx = kills HT-1080 cells with IDH1 knockdown. HT-1080 IDH1 knockdown viability, ATP luminescence, 48 h. Potency, µM (highest dose often 46.1 µM), without a hit: at the top dose activity, negative = toxicity, usual class: cytotoxic. 360,000 compounds, 2% hits. AID 686971;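 further: potency means the concentration at half of the fitted maximal effect; 0% = DMSO wells and -100% = cell-free medium wells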
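After a 2 h attachment period, IDH1KD HT-1080 cells took pin-transferred compound for 48 h at 37 °C; ATP-based luminescence after 10 min room-temperature reagent incubation reported viability.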
TDP1 cell noCPT = qHTS for Inhibitors of human tyrosyl-DNA phosphodiesterase 1 (TDP1): qHTS in cells in absence of CPT | DT40 Tdp1-/- hTDP1 cells, no CPT, ATP luminescence, 48 h | Potency, µM (titrated, usually from 46.2 µM), without a hit: at the top dose activity change, negative = growth inhibition, usual class: inhibitors | 420,000 compounds, 15% hits; further: potency means the concentration at half of the fitted maximal effect; nearly all actives have a fitted effect of over 55% in size
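No-CPT arm: Tdp1-/-;hTDP1 DT40 cells (400/well) plus compounds, incubated ≥48 hr at 37 °C. Readout CellTiter-Glo luminescence.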
IL1B secr inh = inhibitors of inflammasome signaling (IL-1 beta secretion). 360,000 compounds, 4.7% hits. AID 743279. activity change, % at 57.5 µM. THP-1 LPS/ATP IL-1B secretion, AlphaLISA, 16 h; active compounds read low; in the data active means activity change below about -50%; inconclusive means mostly about -30% to -49%
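THP-1 cells pretreated 1 hr with compounds (up to 57.5 uM final), then stimulated with LPS (250 ng/mL final) plus ATP (1.25 mM final); secreted IL-1B measured by AlphaLISA after 16 hr, decreased signal indicating inhibition.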
DT40 TDP1 CPT = growth inhibition of DT40 Tdp1-/-;hTDP1 cells with camptothecin (screen for TDP1 inhibitors). chicken DT40 Tdp1-/-;hTDP1 cells + 20 nM CPT, ATP luminescence, 48 h. Potency, µM (top dose mostly 46.2 µM), without a hit: at the top dose activity change, negative = growth inhibition, hits mostly inhibitors. 420,000 compounds, 12% hits; further: potency means the concentration at half of the fitted maximal effect; nearly all actives have a fitted effect of over 55% in size
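Chicken DT40 Tdp1-/- cells complemented with human TDP1, 400 cells/well, exposed to compounds plus 20 nM camptothecin for at least 48 h at 37 C; viability read as ATP content by CellTiter-Glo luminescence.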
* = called active by the depositor; ? = inconclusive; . = not tested or not shown; ! = not active in a repeat; [ ] = remark or other dose. This is one part of a sample in which hits are shown more often than they occur. Unless noted, the call rests on the fitted dose curve; in most records, active means well fitted curve in the direction sought with a large enough effect; inconclusive means small, poorly fitted or top-dose-only effect, or another doubt; inactive means no such curve, though single readings can be large; an effect the other way counts as inactive or inconclusive. Unless noted, on the % scale 0 is the no-effect control and ±100 the full control effect.

SMILES | ALOX12 inh | HT1080-NT tox | HT1080 IDH1KD tx | TDP1 cell noCPT | IL1B secr inh | DT40 TDP1 CPT
O=C1NC(=Nc2ccc(O)cc2)S/C1=C\C=C\c1ccco1 | -22.7% | 1.3µM* | 1.46µM* | 0.731µM* | 97.8 | 0.82µM*
CC1(Cc2cc(Cl)ccc2C(F)(F)F)C(=O)Nc2ccc(S(=O)(=O)NC3CCCCC3)cc21 (stereo unspecified) | ? | ? | ? | ? | -20.8 | 25.9µM*
N=c1c(C(=O)NCCc2ccccc2)cc2c(=O)n3ccccc3nc2n1CCCN1CCOCC1 | -26.2% | -28.9% | -21.3% | 14.6µM* | -56.2* | -26.5%
O=C1CS/C(=N/N=C/c2cccs2)N1Cc1ccc(F)cc1 | 0.0% | -13.0% | -15.2% | ? | 24.5 | 18.4µM*
Cn1cc(-c2coc3c(C(=O)Nc4ccccc4)cccc23)cn1 | -19.3% | -18.4% | -9.2% | ? | -28.8 | ?
Cc1cc(C)cc(NC(=O)CSc2ccc(-c3cccs3)nn2)c1 | -15.9% | -18.8% | -27.5% | 20.6µM*! | -72.1* | ?
S=C(NCc1ccc(Cl)cc1)NC1CCCC1 | 39.8µM* | . | . | . | . | .
CCCc1cc(C(=O)NCCc2nc(-c3ccccn3)no2)n[nH]1 | 12.5% | . | . | . | . | .
CSc1ccc(OC2CCN(Cc3ccccc3)CC2)cc1 | -26.3% | -0.1% | -6.3% | ? | -3.8 | ?
CCCCN1CCCc2cc(CN(CCCN3CCOCC3)C(=O)Nc3ccc(OCC)cc3)ccc21 | ? | . | . | 18.4µM* | . | 18.4µM*
Cc1cccc(CNC(=O)c2ccc3oc(=O)n(Cc4ccccc4)c3c2)c1 | -16.4% | . | . | ? | . | ?
N#C/C(=C/c1ccccc1OC(F)F)C(=O)Nc1ccccc1Cl | 7.9% | . | . | . | . | .
O=S1(=O)c2ccccc2C(O)C(Cc2ccncc2)N1CCO (stereo unspecified) | 10.4% | . | . | . | . | .
CCN(CC)C1CCOC2(CCN(C(=O)c3cccnc3C)CC2)C1 (stereo unspecified) | 61.0% | . | . | . | . | .
COc1ccc(-c2ccc3c(c2)S(=O)(=O)c2cccc(C(=O)NC4CCCCC4)c2C3=O)cc1OC | . | 18.3% | 11.6% | 23.1µM* | 16.0 | 14.6µM*
CCC(C)NC(=O)Cn1nc2c(cc1=O)CCCCC2 (stereo unspecified) | -9.0% | . | . | . | . | .
CC(=O)Nc1ccc(NC(=S)Nc2ccc(Br)cc2)cc1 | -23.0% | 3.7% | -20.1% | 2.8% | -5.6 | 13.2%
COC(=O)c1cc(C(=O)N2CCN(c3cccc(C)c3C)CC2)cc([N+](=O)[O-])c1 | 1.5% | 1.84µM* | 2.31µM* | 2.59µM* | 31.0 | 5.8µM*
O=C(Nc1ccsc1)N[C@H]1C[C@H]2C(=O)NC[C@@H](CCC(=O)N3CCOCC3)N2C1 | 26.5%[176 µM] | . | . | . | . | .
COC1OC(COC(=O)c2ccccc2)C(OC(=O)c2ccccc2)C1OC(=O)c1ccccc1 (stereo unspecified) | 5.5% | 11.8% | 14.3% | ? | -15.7 | ?
CCc1nc2c(OCCOc3ccc(F)cc3)cccn2c1N(C=O)Cc1ccc(OC)cc1 | -5.7% | 1.7% | 0.4% | ? | -21.2 | ?
COc1cccc(NC(=S)N(CCN2CCCCC2)Cc2ccco2)c1 | -1.7% | -8.2% | -12.5% | -17.6% | ? | ?
COc1cc(OC)cc(-c2nc(-c3ccccc3OC)no2)c1 | -3.6% | 13.8% | -0.4% | ? | -18.5 | ?
C=CCc1cccc(C=Nc2cc(Br)ccc2O)c1O | 35.5µM* | -27.7% | ? | ? | 19.0 | ?
O=C(COc1ccccc1)N1CCN(c2ccc([N+](=O)[O-])c(N3CCCCC3)c2)CC1 | 15.5% | 9.1% | 6.6% | ? | -52.6* | ?
SMILES | ALOX12 inh | HT1080-NT tox | HT1080 IDH1KD tx | TDP1 cell noCPT | IL1B secr inh | DT40 TDP1 CPT
Cc1c(C(=O)NCc2ccc(F)cc2)oc2ccc(S(=O)(=O)N3CCCCC3)cc12 | ? | . | . | ? | . | 23.1µM*
C=CCC[C@@H](Cc1ccc(F)cc1)C(=O)OC[C@@H](NC(=O)[C@H](CC=C)CC(=O)N(CCO)Cc1ccccc1)c1ccccc1 | -2.3% | ? | ? | ? | -60.2* | ?
C=CCC[C@@H](Cc1ccc(F)cc1)C(=O)OC[C@@H](Cc1c[nH]c2ccccc12)NC(=O)[C@H](CC=C)CC(=O)N[C@H](CO)Cc1ccccc1 | -36.1% | 20.6µM* | ? | ? | 90.6 | ?
O=C(CN1C(=O)NC2(CCOc3ccccc32)C1=O)N1CCCCC1 (stereo unspecified) | -16.1% | -4.1% | 0.7% | -1.5% | 12.8 | -12.7%
COc1cccc(NC(=O)C2(Cc3ccccc3)CCCCC(=O)N2)c1 (stereo unspecified) | 40.0% | . | . | . | . | .
Cc1ccc2nc(N(CCN3CCOCC3)C(=O)CCS(=O)(=O)c3ccccc3)sc2c1 | ? | -1.1% | -0.9% | 11.6µM* | ? | 11.6µM*
CC1=C(C)/C(=N\OC(=O)/C=C/c2ccccc2)C=CC1=O | 0.0% | -2.4% | -2.9% | 13µM* | 37.2 | 13µM*
COCCNC(=O)C1CCN(C(=O)N2CC3CC(C2)[C@H]2CCCC(=O)N2C3)CC1 (stereo partly specified) | 30.9% | . | . | . | . | .
COCCCNC(=O)c1cc(C)nc2ccccc12 | 19.3% | . | . | . | . | .
CN1CC(=O)NC1=NC(=O)C12CC3CC(CC(C3)C1)C2 | 13.6% | -17.2% | -18.8% | 18.4µM* | 5.3 | ?
CN(C)CCNC(=O)CCCN1C(=O)c2cccnc2Oc2ccc(Cl)cc21 | -26.1% | . | . | -15.2% | . | 0.6%
CCc1ccc(C2=CC(c3c(F)cccc3Cl)n3c(nc4ccccc43)N2)cc1 (stereo unspecified) | 62.1% | . | . | 7.31µM* | . | 18.4µM*
CCNC(=O)N1CCCN(Cc2ccncc2)C(c2ccccc2)CC(=O)NCC1 (stereo unspecified) | 17.8% | . | . | . | . | .
CCOC(=O)[C@]12CCC=C1N(Cc1ccc(Cl)cc1Cl)C(=O)[C@H](CC(=O)NCc1cccs1)C2 | -18.2% | ? | ? | 20.6µM* | -61.3* | ?
COc1cnc(-c2ccccn2)nc1Oc1ccc(F)cc1F | 7.0% | 2.3% | -12.0% | 3.66µM* | 15.9 | 10.3µM*
CCNC(=O)N1C(CC(=O)OCC)C(=O)NC2CCCCC21 (stereo unspecified) | 0.0% | 12.4% | 16.9% | 0.6% | 3.3 | -2.8%
O=[N+]([O-])c1cc(Cl)ccc1N1CCN(c2ccccc2O)CC1 | -16.4% | -18.6% | -10.7% | ? | -95.6* | 0.3%
O=C(c1ccccc1OCc1ccc(Cl)cc1)N1CCN(c2ccccn2)CC1 | 1.1% | -18.5% | -7.5% | ? | -18.3 | 23.1µM*
